# From PubChem BioAssay
# Rango release inh – inhibitors of RanGTP-induced Rango-importin beta complex dissociation; AID 540253; hit rate 0.071% among 340,000; Potency, µM (top dose mostly 46.1 µM), for inactives: top-dose activity change, negative = inhibition; Biochemical FRET Rango-importin beta, RanGTP-induced dissociation; O95149+P62826; note: % of control where 0% means no effect; nearly all actives have a fitted effect of over 45% in size
#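 Quantitative HTS using a FRET biosensor: 0.1 uM Rango, 0.25 uM importin beta, 0.6 uM Ran, 2 mM GTP, 0.2 uM RCC1 final, PBS with DTT, Tween-20 and BSA. Post-read taken 45 min after Ran addition.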
# TSG101-PTAP inh – blocks PTAP/TSG101 interaction to inhibit HIV-1 budding | Fluorescence polarization, FITC-PTAP peptide / Tsg101 binding | Potency, µM (series often up to 115 µM), for the others: top-dose activity change, negative = inhibition, actives largely listed as inhibitors | 340,000 tested, under 10 active | AID 493005; active = well fitted inhibition curve with a large enough effect in the main read-out, with a control signal flat, not every such curve was filed as active; inconclusive = small, poorly fitted or top-dose-only effect, or effect the other way, or a change in a side signal; inactive = no such curve, though single readings can be large or run the other way; note: % of control where 0% means no effect
#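 Tsg101 binding domain (10 uM final) was mixed with compound and a FITC-labeled PTAP peptide (50 nM final) in HEPES pH 7.5 buffer with NaCl, Tween 20, EDTA and TCEP; fluorescence polarization was read after 20 min at r.t.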
# ClpP mod – qHTS Assay for Activators of ClpP. ATP-dependent Clp protease proteolytic subunit (Bacillus subtilis (strain 168)), P80244. purified B. subtilis ClpP, FRET peptide cleavage, 20 min. Potency, µM (titrated, usually from 57.5 µM), for inactives: at the highest dose activity change, negative = active. hit rate 1.9% among 340,000. AID 651965, 2013; active = well fitted falling curve with a large enough effect; inconclusive = small, poorly fitted or top-dose-only effect; inactive = no such curve, though single readings can be large or run the other way; note: the source files actives as falling curves though it sought activators and does not explain the sign; nearly all actives have a fitted effect of over 65% in size
#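 Purified B. subtilis ClpP, 10 microg/mL final in Tris/HCl pH8 with KCl, BSA, glycerol and Tween-20, cleaved an Abz/nitrotyrosine-quenched decapeptide. Fluorescence (ex 320, em 430) was read at 0 and 20 min at room temperature. Delta was normalized to 5.8 microM ADEP and DMSO/no-enzyme controls.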
# Rango complex inh – Rango-importin beta binding inhibition; Q14974; Rango CFP/YFP FRET sensor + importin beta, 45 min; Potency, µM (series often up to 92.2 µM), for the others: at the highest dose inhibition of complex formation; hit rate 0.031% among 340,000;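 note: 0% = DMSO wells and 100% = buffer wells lacking importin beta; nearly all actives have a fitted effect of over 15% in size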
#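 Inhibition scored from the CFP 486 nm/YFP 530 nm FRET ratio 45 min after adding 0.125 microM importin beta to 50 nM Rango biosensor preincubated 5 min with compound (room temperature, PBS with DTT, Tween-20, BSA). No-importin wells as positive control.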
# TDP1 inh – inhibitors of human tyrosyl-DNA phosphodiesterase TDP1 | Q9NUW8 | recombinant TDP1, AlphaScreen DNA substrate cleavage | Potency, µM (series often up to 130 µM), for inactives: top-dose activity change, negative = inhibition, hits mostly inhibitors | hit rate 0.28% among 350,000 | AID 485290; active = well fitted curve in the direction sought with a large enough effect; inconclusive = small, poorly fitted or top-dose-only effect, or another doubt; inactive = no such curve, though single readings can be large; an effect the other way counts as inactive or inconclusive; note: % is set by controls: 0 for no effect and ±100 for the full control effect; nearly all actives have a fitted effect of over 40% in size
#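 Signal: AlphaScreen proximity between streptavidin donor and anti-FITC acceptor beads on intact substrate. Reaction: Tdp1 1 nM, substrate 15 nM final, 5 min RT after 15 min compound preincubation.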
# ALOX12 inh – inhibitors of human 12S-lipoxygenase ALOX12. P18054. purified 12hLO, xylenol orange hydroperoxide absorbance. Potency, µM (top dose mostly 108 µM), for the others: at the top dose activity change, negative = inhibition, actives largely listed as inhibitors. hit rate 1.1% among 580,000; active = well fitted curve in the direction sought with a large enough effect; inconclusive = small, poorly fitted or top-dose-only effect, or another doubt; inactive = no such curve, though single readings can be large; an effect the other way counts as inactive or inconclusive; note: % is set by controls: 0 for no effect and ±100 for the full control effect
#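 Hydroperoxide product was detected by ferrous iron/xylenol orange as the 573 to 405 nm absorbance ratio. Arachidonic acid at 40 uM (final) was turned over for 30 min at room temperature by 150 nM human 12hLO, pH 7.0 Hepes buffer, after 15 min compound preincubation.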
# Starred values were filed as active, the others as inactive; ? = inconclusive; nt = no result shown; [ ] = another dose, or the depositor's remark. A selection: hits, their analogues and other compounds. The true share with any hit is near 2.4%. Unless noted, calls come from the whole dose curve. Potency is the fitted concentration of half-maximal effect.
SMILES,Rango release inh,TSG101-PTAP inh,ClpP mod,Rango complex inh,TDP1 inh,ALOX12 inh
Cc1ccc(S(=O)(=O)c2c(N)n(Cc3ccco3)c3nc4ccccc4nc23)cc1C,?,-5.3%,11.2µM*,?,-3.9%,-3.7%
Cc1ccc(S(=O)(=O)N2CCOCC2)cc1NC(=O)CSc1nnc2cc(C)c3ccccc3n12,-14.2%,-0.6%,-5.3%,-1.0%,2.7%,-22.4%
COc1cc(-c2nc(-c3cccc(C)c3)no2)cc(OC)c1OC,-1.8%,-0.2%,-25.3%,-4.2%,0.4%[56.1 µM],13.5%
O=C(CC1SC(N2CCCC2)=NC1=O)Nc1ccc(C(=O)N2CCN(c3cccc(Cl)c3)CC2)cc1 (stereo unspecified),11.5%,0.9%,31.6µM*,3.6%,4.4%,-0.2%
O=C(O)C/C(=C/c1cccc(Br)c1)c1nc2ccccc2s1,nt,nt,nt,nt,nt,28.2µM*
NC(=S)N/N=C1\c2ccccc2-c2c(C(=O)O)cccc21,-20.0%,1.9%,-0.7%,4.4%,1.2%,31.6µM*
c1cnc(-c2nc(CC3CCCNC3)no2)cn1 (stereo unspecified),nt,nt,nt,nt,nt,47.6%
O=C(Nc1c(NC2CCCCC2)c2ccccc2oc1=O)c1cccc(F)c1,nt,nt,nt,nt,nt,3.2%
CCCCCOc1ccc(/C=C2\CCC(C3CCCC3)C2=O)cc1 (stereo unspecified),nt,nt,nt,nt,nt,3.0%
COc1ncccc1-c1nnn(-c2ccccc2Br)n1,7.3%,nt,-2.0%,-2.7%,nt,28.2µM*
CCC(=O)c1sc(Nc2cc(Cl)ccc2C)nc1N,nt,nt,nt,nt,nt,-28.6%
CCn1c(-c2csc(C(C)C)c2)n[nH]c1=S,0.3%,-4.1%,-6.6%,-0.1%,-7.9%,?
Cc1cc(NCCC(C)C)n2nc(C)c(-c3ccccc3)c2n1,0.1%,-2.5%,28.2µM*,-0.9%,nt,-21.7%
O=C1CN(C(=O)COC(=O)c2ccco2)c2ccccc2N1,3.2%,-2.1%,1.9%,0.4%,-9.2%,13.5%
CN1C(=O)Cc2cc(C(=O)N3C[C@@H](CO)[C@H](c4ccccn4)C3)ccc21,nt,nt,nt,nt,nt,14.9%
O=C(Nc1ccccc1)O[C@@H]1CO[C@H]2[C@@H]1OC[C@@H]2NC(=S)Nc1ccccc1,nt,nt,nt,nt,nt,70.8µM*
COc1ccc(S(=O)(=O)N2Cc3ccccc3CC2C(=O)O)cc1 (stereo unspecified),-2.9%,-4.0%,-2.8%,0.6%,28.2µM*,?
CCCC(=O)Nc1c(-c2ccc(OC)cc2)c(=O)c2ccccc2n1C,-0.9%,-2.5%,15.8µM*,-3.0%,4.0%,13.2%
CCCCn1cc(S(=O)(=O)c2ccc(CC)cc2)c(=O)c2cc(F)c(N3CCCC(C)C3)cc21 (stereo unspecified),nt,nt,15.8µM*,nt,0.0%,-10.8%
c1ccc(-c2nn3c(Cn4nnc5ccccc54)nnc3s2)cc1,-3.0%,-7.7%,-8.4%,-3.9%,-2.3%,14.1µM*
COCc1nnc2n1CCC(NC(=O)c1ccc3cc[nH]c3c1)CC2 (stereo unspecified),nt,nt,nt,nt,nt,5.8%
Cc1cc(O)c(N)c(C)c1Cl,-10.7%,2.2%,nt,5.3%,6.9%,15.8µM*
O=C(Nc1ccc(F)cc1)N1CCC(c2nc3c(nnn3Cc3cccc(Cl)c3)c(=O)[nH]2)CC1,5.1%,-5.7%,-1.0%,-4.2%,3.9%,-7.4%
Cc1nn(CC(=O)NC(C)c2ccccc2)c(=O)c2nc(C(C)C)sc12 (stereo unspecified),nt,nt,nt,nt,nt,49.6%
c1ccc(-c2cc3nc(NCC4CC4)nc(NCC4CCCCC4)c3s2)cc1,nt,nt,20µM*,nt,nt,?
